PubChem BioAssay AID1852 (Sanford-Burnham Center for Chemical Genomics, 2009)
Screen size: about 2,500 compounds; about 1,100 (44%) were called active. So high a share suggests a set chosen from earlier hits. Some of the results follow. Values without a mark were called inactive.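 How the source made its calls: active means inhibition above 50% at 4 µM in the single-point screen; inactive means inhibition of 50% or less.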

Assay: TNF-a-driven NF-kB reporter inhibitors, primary screen, selectivity assay for NOD1/NOD2 signaling inhibitor project, cell-based, HEK293T NF-kB-Luc, luminescence (AID 1852)
Details: TNF-a induced, 14 h, at 4 µM, stronger effect = higher value

| SMILES | inhibition |
| --- | --- |
| Cc1nc(N2CCN(c3ccccn3)CC2)c2c(C)c(C(=O)N3CCN(c4ccccc4F)CC3)sc2n1 | -27.6% |
| Cc1cccc(NC(=S)N/N=C/c2ccc([N+](=O)[O-])s2)c1 | 106% (active) |
| O=C(CN1C(=O)c2ccccc2S1(=O)=O)N1CCc2ccccc21 | 70.7% (active) |
| Cc1c(CCC(=O)O)c(=O)oc2c(C)c(OCc3ccccc3Cl)ccc12 | 17.1% |
| C/C(=N\NC(=O)c1cc(C2CC2)nc2ccccc12)c1ccc(O)cc1O | 66.6% (active) |
| COc1ccc(-n2c(C)c([N+](=O)[O-])c3ccc(O)c(CN(C)C)c32)cc1 | 84.4% (active) |
| O=C(CSc1nnnn1C1CC2CCC1C2)Nc1ccnc2ccccc12 (stereo unspecified) | 54.8% (active) |
| CC(Oc1ccc(Br)cc1)C(=O)Nc1nc(-c2ccccn2)cs1 (stereo unspecified) | 90.7% (active) |
| O=C(CCCN1C(=O)/C(=C/c2ccccc2Cl)SC1=S)NNC(=O)c1ccc(Cl)cc1 | 76.9% (active) |
| Cn1c(O)c(N=NC(=S)Nc2ccccc2F)c2cc(S(=O)(=O)N3CCOCC3)ccc21 | 12.5% |
| NC(=S)n1[nH]c(-c2ccc([N+](=O)[O-])cc2)c(N=Nc2ccc(Cl)cc2)c1=O | 88.7% (active) |
| Cc1ccc(S(=O)(=O)N(C)C)cc1NC(=O)COC(=O)/C=C/c1cnc2ccccc2n1 | 12% |
| CCN(CCn1cccn1)C(=O)CC1C(=O)NCCN1CCc1ccccc1 (stereo unspecified) | 50.2% (active) |
| Cc1noc(C)c1CSc1nc2ccccc2nc1NS(=O)(=O)c1ccc(Cl)cc1 | 102% (active) |
| Cc1sc(NC(=O)CSc2ncn(-c3ccccc3)n2)nc1-c1ccccc1 | 33.1% |
| O=C(Nc1ccccc1Cl)/C(Cl)=C(\Cl)S(=O)c1ccccc1 (stereo unspecified) | 107% (active) |
| Cc1cc(=O)n(C)c(=O)n1CCCCOc1ccc([N+](=O)[O-])cc1 | 24.7% |
| O=C(Nc1nnc(-c2ccc3c(c2)OCCO3)o1)c1ccc(Cc2ccccc2)cc1 | 105% (active) |
| O=c1cc(-c2ccccc2)nc2c(-c3ccccc3)c(C(F)(F)F)[nH]n12 | 73.9% (active) |
| CC1=NN(c2ccc(Cl)cc2)C(=O)C1C(c1ccccc1O)c1c(C)[nH]n(-c2ccc(Cl)cc2)c1=O (stereo unspecified) | -30.7% |
| Nc1nc(CSc2nc3ccccc3s2)nc(Nc2ccccc2)n1 | -3% |
| CCOC(=O)C1=C(C)N=c2s/c(=C/c3cccc([N+](=O)[O-])c3O)c(=O)n2C1c1ccccc1 (stereo unspecified) | 74.5% (active) |
| N=C1S/C(=C\c2ccco2)C(=O)N1c1nccs1 | 105% (active) |

| SMILES | inhibition |
| --- | --- |
| Cc1nc2cc(N3CCN(C)CC3)c(NC(=O)Cc3ccccc3)cc2c(=O)n1Cc1ccccc1 | -21.7% |
| O=C1/C(=C/c2cccc([N+](=O)[O-])c2)CCc2ccccc21 | -28.5% |
| N/C(=N\OC(=O)c1cccc2ccccc12)c1ccc(Br)cc1 | -0.8% |
| Cc1csc2ncnc(NC3CCN(Cc4ccccc4)CC3)c12 | 32.1% |
| CCc1ccc(OCC(=O)Nc2ccc(-c3cc4ccccc4oc3=O)c(OC)c2)cc1 | 51.2% (active) |
| CCN1/C(=C/c2ccc3ccccc3[n+]2CC)C=Cc2ccccc21 | 67.3% (active) |
| CCCc1nnc(NC(=O)c2nc(S(=O)(=O)Cc3cccc(C)c3)ncc2Cl)s1 | 61.3% (active) |
| O=C(COc1ccc2c(-c3ccccc3)cc(=O)oc2c1)Nc1cccnc1 | 34.1% |
| COc1cc(F)ccc1CN1CCC(C(=O)Nc2ccc(Oc3ccccc3)nc2)CC1 | 57% (active) |
| CC1(C)N=C(N)N=C(N)N1c1ccc(OCCCOc2ccccc2)c(Cl)c1 | 59.9% (active) |
| COc1cccc(C(=O)Nc2ccc3nc(N4CCN(c5ncccn5)CC4)cc(C)c3c2)c1OC | 101% (active) |
| O=C(CSc1ncnc2c1oc1ccccc12)N1CCCc2ccccc21 | 18.1% |
| Cn1cnnc1Sc1ccc(/C=C/C(=O)c2ccc(O)cc2)cc1[N+](=O)[O-] | 6.7% |
| COc1ccc(CCNC(=S)N2CCC(Cc3ccccc3)CC2)cc1OC | 47.4% |
| Nc1ncncc1-c1ccc2ccccc2c1 | 16.7% |
| COc1cc(C(=O)Nc2sc3c(c2C(=O)O)CCC(C)C3)cc(OC)c1OC (stereo unspecified) | 40% |
| CCn1c(=O)c2c(cnn2C)c2ccccc21 | 81.7% (active) |
| O=C(c1ccc(S(=O)(=O)Cc2cc(F)ccc2F)c([N+](=O)[O-])c1)N1CCCCC1 | -1.2% |
| CCN1CCN(S(=O)(=O)c2ccc(Cl)c(C(=O)Nc3cc(Cl)ccc3N3CCOCC3)c2)CC1 | 28.9% |
| O=C(Sc1cccc2cccnc12)c1ccc(F)cc1 | 101% (active) |
| O=C(/C=C\c1ccco1)Nc1nc(-c2ccc3ccccc3c2)cs1 | 36.9% |
| COCC1CCN(C(=O)c2cc(COc3ccc4ncccc4c3)on2)CC1 | 40.2% |
| O=C(Nc1nnc(-c2ccc3c(c2)CCCC3)o1)c1ccccc1 | 106% (active) |
